Compound activity deposited in PubChem BioAssay by National Center for Advancing Translational Sciences (NCATS).
Hits are enriched below; roughly 17% of the tested compounds scored in any of these assays.
HepG2 viability: qHTS for Inhibitors of TGF-b: Cytotox Counterscreen. Potency, µM (titrated, usually from 46.1 µM), hits mostly cytotoxic. actives 0.76% (n = 410,000). HepG2 CAGA-GFP viability, ATP luminescence, 18 h. AID 588856, 2011
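HepG2 CAGA-GFP cells (1000/well, DMEM with 1% FBS) received compound, then TGF-beta at 500 pg/mL final, and were incubated 18 hours at 37 degrees C. Viability was read by CellTiter-Glo luminescence. Media-only wells were set as complete cell-killing and DMSO as no toxicity.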
HT1080NT lethal: qHTS for induction of synthetic lethality in tumor cells producing 2HG: qHTS for the HT-1080-NT fibrosarcoma cell line; actives 1.6% (n = 360,000); AID 686970, 2013; Potency, µM (top dose mostly 46.1 µM), usual class: cytotoxic; HT-1080-NT fibrosarcoma viability, CellTiter-Glo ATP luminescence, 48 h;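 further: NT is the 2HG producing partner of a matched IDH1 knockdown line; nearly all actives have a fitted effect of over 55% in size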
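Compounds were tested in concentration-response format on HT-1080-NT cells for 48 hours at 37 degrees C. Cell viability came from CellTiter-Glo luminescence; curves were classified by r2, response magnitude and activity.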
DT40 TDP1 no CPT: qHTS for Inhibitors of human tyrosyl-DNA phosphodiesterase 1 (TDP1): qHTS in cells in absence of CPT; DT40 Tdp1-/- hTDP1 cells, no CPT, ATP luminescence, 48 h; Potency, µM (series often up to 46.2 µM), hits mostly inhibitors; actives 15% (n = 420,000); further: nearly all actives have a fitted effect of over 55% in size
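Growth kinetics read by CellTiter-Glo luminescence after ≥48 hr at 37 °C. Cells: DT40 Tdp1-/- stably carrying human TDP1, 400 per well, compound exposure in the absence of CPT (DMSO vehicle).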
TGFb SMAD3 inh: qHTS for Inhibitors of TGF-b; HepG2 CAGA-GFP TGF-b/SMAD3 reporter, GFP fluorescence, 18 h; TGF-beta stimulated, 500 pg/mL final; Potency, µM (highest dose often 46.1 µM), usual class: inhibitors; actives 1.2% (n = 410,000); AID 588855, 2011; further: nearly all actives have a fitted effect of over 65% in size
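First, reporter cells (HEPG2 CAGA-GFP) rested 2 h at 37 degrees C. Next, compounds were pinned in and TGF-beta added to 500 pg/mL final. After 18 h, GFP was imaged per cell and summed per well.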
DT40 TDP1 CPT: qHTS for Inhibitors of human tyrosyl-DNA phosphodiesterase 1 (TDP1): qHTS in cells in presence of CPT | chicken DT40 Tdp1-/-;hTDP1 cells + 20 nM CPT, ATP luminescence, 48 h | Potency, µM (highest dose often 46.2 µM), most hits filed as inhibitors | actives 12% (n = 420,000) | AID 686979, 2013; further: nearly all actives have a fitted effect of over 55% in size
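Chicken DT40 Tdp1-/- cells stably complemented with human TDP1 were seeded at 400 cells/well in medium containing 20 nM camptothecin, exposed to pin-transferred compounds, and grown at 37 °C for at least 48 hr. Viability was read as ATP luminescence.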
HT1080 IDH1KD tx: qHTS for induction of synthetic lethality in tumor cells producing 2HG: qHTS for the HT-1080-IDH1KD cell line; Potency, µM (series often up to 46.1 µM), hits mostly cytotoxic; HT-1080 IDH1 knockdown viability, ATP luminescence, 48 h; actives 2% (n = 360,000); AID 686971, 2013
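After a 2 h attachment period, IDH1KD HT-1080 cells took pin-transferred compound for 48 h at 37 °C; ATP-based luminescence after 10 min room-temperature reagent incubation reported viability.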
A number is an active result; - = inactive; ? = inconclusive; . = not tested or not shown; [ ] = another dose, or the depositor's remark. The call rests on the fitted dose curve; in most records, active means well fitted curve in the direction sought with a large enough effect; inconclusive means small, poorly fitted or top-dose-only effect, or another doubt; inactive means no such curve, though single readings can be large; an effect the other way counts as inactive or inconclusive.

SMILES	HepG2 viability	HT1080NT lethal	DT40 TDP1 no CPT	TGFb SMAD3 inh	DT40 TDP1 CPT	HT1080 IDH1KD tx
Cc1ccc(Cl)cc1N1CCN(C(=O)c2ccc3nc[nH]c3c2)CC1	-	-	?	?	?	-
O=C(CNc1ccc2c(c1)OCO2)N/N=C\c1cn(Cc2ccccc2)c2ccccc12	-	-	23.1µM	?	18.4µM	-
CCN1CCN(C(=O)c2cc(COc3ccc(F)c(F)c3)on2)[C@@H](C)C1=O	-	-	21µM	-	15µM	-
Cc1ccc(S(=O)(=O)N(C)CC(=O)N2CCCCCC2)cc1	-	-	-	-	-	-
N#Cc1csc(CCNC(=O)c2ccccc2)n1	-	-	-	-	-	-
CC(=O)c1cccc(NC(=O)Cn2c(=O)c(CNc3ccc(C)cc3)cc3cc4c(cc32)OCCO4)c1	-	.	.	-	.	.
NS(=O)(=O)c1ccc(NC(=S)N2CCN(c3cccc(Cl)c3)CC2)cc1	-	?	7.31µM	?	?	?
CC(=O)Nc1ccc(S(=O)(=O)N2CCCC(C(=O)O)C2)cc1 (stereo not drawn)	-	-	-	-	-	-
CN(C)CCNC(=O)/C(=C/c1ccc(-c2ccc(Cl)cc2Cl)o1)NC(=O)c1ccccc1	-	?	?	?	?	20.6µM
Cc1ccc2nc(-c3ccccc3)cc(C(=O)NCC(c3ccco3)N(C)C)c2c1 (stereo not drawn)	-	-	?	-	?	-
Cc1ccc(NC(=O)c2cnc(N3CCCCC3)c3ccccc23)cc1Cl	-	.	?	-	21µM	.
COc1ccc2sc(N(CCN(C)C)C(=O)c3ccc4ccccc4c3)nc2c1	-	-	?	-	-	-
CC1CCN(c2nc3c(S(=O)(=O)c4cccc(Cl)c4)nnn3c3ccsc23)CC1	-	.	23µM	-	?	.
COc1ccc(CC(N)c2csc(NC(=O)Nc3cc(OC)ccc3OC)n2)cc1 (stereo not drawn)	-	?	5.8µM	?	5.2µM	?
Cc1ccccc1Nc1c(-c2cccnc2)nc2ccc(Br)cn12	-	-	?	?	15µM	-
O=C(NCc1ccccc1)c1ccc(CSc2nc3cccnc3n2Cc2ccccc2)cc1	-	.	18µM	-	4.6µM	.
Cc1nc2ccc(C(=O)NCCCn3ccnc3)cn2c1N(C)C(=O)CCc1ccccc1	-	-	-	?	-	-
CC(O)(c1ccc(F)c(F)c1)c1nc(-c2ccc(S(C)(=O)=O)cc2)cs1 (stereo not drawn)	-	-	16µM	-	?	?
COc1ccc(-c2noc(CN(C(=O)COc3cc(C)c(Br)c(C)c3)C(C)C)n2)cc1	-	.	23µM	?	18µM	.
Cc1ccc(O)c(NC(=O)CCSc2nc(-c3ccco3)cc(C(F)(F)F)n2)c1	-	.	18µM	?	?	.
CC(C)CC1Nc2ncnc(N3CCCCC3)c2N(Cc2ccccc2)C1=O (stereo not drawn)	-	?	18µM	-	26µM	-
O=C1c2ccccc2C(=O)c2c(O)c(O)cc(O)c21	-	9.2µM	?	-	?	?
COC(=O)CC1N(S(=O)(=O)c2ccc(C)cc2)c2ccccc2C1(C(=O)OC)C(=O)OC (stereo not drawn)	.	-	?	.	25.9µM	-
COc1ccccc1NS(=O)(=O)c1cc(NC(=O)c2ccc(Cl)nc2)ccc1Cl	-	?	7.3µM	?	9.2µM	?
O=C(CCCCCn1c(=O)[nH]c2ccsc2c1=O)NCc1ccc2c(c1)OCO2	-	-	-	-	-	-
SMILES	HepG2 viability	HT1080NT lethal	DT40 TDP1 no CPT	TGFb SMAD3 inh	DT40 TDP1 CPT	HT1080 IDH1KD tx
CCOCCc1nn2c(=O)cc(COC(=O)c3ccc(NC(=O)C(C)(C)C)cc3)nc2s1	-	.	13µM	-	16µM	.
CCC(C)NCCOc1ccc(C(C)(C)c2ccccc2)cc1 (stereo not drawn)	-	18µM	16µM	-	?	?
COc1ccc2ccccc2c1CN1CCCC(n2cc(C(=O)N3CCCC3)nn2)C1 (stereo not drawn)	.	.	-	.	-	.
c1ccc(COc2ccc(-c3cc4nc(NCCN5CCOCC5)ccn4n3)cc2)cc1	-	?	21µM	-	?	18µM
CC(C)c1cc(NC(=O)CSc2nnc(-c3ccccc3F)n2C)on1	-	-	-	-	-	-
COCCNC(=O)c1ccc(N2CC3CC(C2)c2cccc(=O)n2C3)c(NC(=O)c2ccc(C(C)(C)C)cc2)c1 (stereo not drawn)	-	-	?	-	-	-
CCn1c(-c2ccccc2SC)n[nH]c1=S	-	-	16.4µM	-	-	-
Cn1c(NCCc2ccncc2)nc2cc(-c3ccsc3)sc2c1=O	-	?	13µM	?	21µM	-
COc1cc(CNCCc2ccc(S(N)(=O)=O)cc2)ccc1OCC(=O)N1CCCCC1	-	-	-	-	-	-
CCCCNc1c(-c2ccc(SC3CCCCC3)c(OC)c2)nc2ccc(C)cn12	8.9µM	?	18µM	?	23µM	?
CCN1C(=O)c2ccccc2S(=O)c2ccc(C(=O)NCCN(CC(C)C)CC(C)C)cc21 (stereo not drawn)	-	-	23.1µM	-	?	-
Cc1ccc(C(C)(C)C)c(OCCOCCN2CCCC2)c1	-	-	?	-	15µM	-
O=C(NCc1ccccn1)c1cnn(-c2nccc(-c3cccs3)n2)c1C1CC1	.	.	-	.	-[9.04 µM]	.
COc1ccc(CN2C(=O)CCC2(C)c2nc3ccccc3[nH]2)cc1 (stereo not drawn)	-	-	-	-	-	-
COc1ccc(C(=O)N/N=C/c2cccnc2)cc1	-	-	-	-	-	-
COc1ccc(-c2nnc(CSc3ncnc4sc5c(c34)CCC5)o2)cc1OC	-	-	10µM	-	?	-
CCOc1ccc(NC(=O)c2cnc(Nc3ccccc3OC)c3ccccc23)cc1	-	.	?	-	?	.
CCCCn1c(SCC(=O)NNC(=O)c2ccco2)nnc1-c1ccco1	-	-	-	-	-	-
COC(=O)c1ccc(Cn2c(C)c(C(=O)Nc3cccc(Oc4ccccc4)c3)sc2=O)o1	-	-	?	?	?	-
Cc1cc(S(=O)(=O)NCc2ccc(N3CCN(C)CC3)cc2)c(C)s1	-	-	21µM	-	?	-
